29 compounds from PubChem BioAssay (EPA / NIEHS) can be followed below.

What is called AC50 is the concentration at which the activity in the assay is half-maximal.

Several values for one entry are separate records, joined by “and”; a condition that tells them apart may be missing. Equal entries are not always repeated. Records with an inconclusive call do not appear. Some structures have more than one record in an assay (separate samples or runs), and their calls can disagree. Activity calls are given as the source filed them. Rule for the calls: active = hit-call score of the fitted dose curve at least 0.9, where 1 is the maximum; inconclusive = response in the unintended direction; inactive = score below 0.9.

The experiment is described as follows: Tanguay_ZF_120hpf_JAW_legacy: (Legacy) Oregon State University Tanguay Lab 120 Hour Post-fertilization zebrafish Assay for Jaw Malformation (AID 2283638).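 For AC50: active means more embryos with jaw malformation than DMSO controls.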 The gist of the method:
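Binary jaw-malformation calls at 120 hpf by brightfield imaging; DMSO (0.64% v/v) = baseline. Embryos: 5D wild-type, pronase-dechorionated, one per well from 6 hpf, static exposure, 28C, sealed, dark.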
For the compound `CCN(CC)C(=O)c1cccc(C)c1`, the compound was called inactive.

With `N#CSCSc1nc2ccccc2s1`, the call was inactive.

On to `COc1c(Cl)ccc(Cl)c1C(=O)O`, for which the call was inactive.

`O=C(c1ccccc1)C1CCCCC1`: the outcome was inactive.

For the compound `CCNc1nc(N)nc(Cl)n1`, the outcome was inactive.

`CC(C)(c1ccc(O)cc1)c1ccc(O)cc1`: the AC50 is 41.7 µM (active) and 36.1 µM (active); the outcome was inactive.

As for `CCCN(CCC)c1c([N+](=O)[O-])cc(C(F)(F)F)c(N)c1[N+](=O)[O-]`, the compound was classed as inactive.

On to `CCOC(=O)NCCOc1ccc(Oc2ccccc2)cc1`, for which the outcome was inactive.

`CCCCOC(=O)C(C)Oc1ccc(Oc2ccc(C(F)(F)F)cn2)cc1` (stereo not given): the result was inactive.

With `Cc1nn(C)c(Oc2ccccc2)c1C=NOCc1ccc(C(=O)OC(C)(C)C)cc1`, the result was inactive.

In the case of `C#CCOC(=O)[C@@H](C)Oc1ccc(Oc2ncc(Cl)cc2F)cc1`, the compound was called inactive.

Consider `CC1(C)C(C=C(Cl)Cl)C1C(=O)OCc1cccc(Oc2ccccc2)c1` (stereo not given), for which the compound was classed as inactive.

With `CCCCCOC(=O)COc1cc(N2C(=O)C3=C(CCCC3)C2=O)c(F)cc1Cl`, the compound was called inactive.

For `CCC(C)OC(=O)N1CCCCC1CCO` (stereo not given), the result was inactive.

Take `O=C(O)c1ccccc1`: the result was inactive.

Regarding `O=C(c1ccc(O)cc1O)c1ccc(O)cc1O`, the result was inactive.

With `CC(C)CCCCCCc1ccc(O)cc1`, the result was inactive.

For the compound `C[C@]12C[C@H](O)[C@H]3[C@@H](CCC4=CC(=O)CC[C@@]43C)[C@@H]1CC[C@@H]2C(=O)CO`, the compound was classed as inactive.

For the compound `S=C([S-])NCCNC(=S)[S-].[Mn+2]`, the result was inactive.

For the compound `S=C(S)NCCNC(=S)S.[Mn+2].[S-]C([S-])=NCCN=C([S-])[S-].[Zn+2]`, the compound was classed as inactive.

As to `COCCO`, the result was inactive.

For `O=C(O)C1(C(=O)Nc2ccc(Cl)cc2Cl)CC1`, the result was inactive.

In the case of `CCCCC(CC)CN1C(=O)C2C3C=CC(C3)C2C1=O` (stereo not given), the compound was classed as inactive.

For the compound `CCCCOCCOCCOCc1cc2c(cc1CCC)OCO2`, the call was inactive.

Regarding `CCOC(=O)C(C)Oc1ccc(Oc2nc3ccc(Cl)cc3o2)cc1` (stereo not given), the compound was called inactive.

`CC(=O)[C@H]1CC[C@H]2[C@@H]3CCC4=CC(=O)CC[C@]4(C)[C@H]3CC[C@]12C`: the call was inactive.

As for `CCSC(=O)N(CC(C)C)CC(C)C`, the compound was called inactive.

On to `CCN(Cc1c(F)cccc1Cl)c1c([N+](=O)[O-])cc(C(F)(F)F)cc1[N+](=O)[O-]`, for which the result was inactive.

As for `CCOC(=O)C(C)Oc1ccc(Oc2cnc3cc(Cl)ccc3n2)cc1` (stereo not given), the outcome was inactive.
